TDP1 cell CPT: growth inhibition of DT40 Tdp1-/-;hTDP1 cells with camptothecin (screen for TDP1 inhibitors); chicken DT40 Tdp1-/-;hTDP1 cells + 20 nM CPT, ATP luminescence, 48 h; AID 686979; 12% of 420,000 active; Potency, µM (doses to about 46.2 µM), without a hit: top-dose activity change, negative = growth inhibition, actives largely listed as inhibitors; further: potency means the concentration at half of the fitted maximal effect; nearly all actives have a fitted effect of over 55% in size
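Chicken DT40 Tdp1-/- cells stably complemented with human TDP1 were seeded at 400 cells/well in medium containing 20 nM camptothecin, exposed to pin-transferred compounds, and grown at 37 °C for at least 48 hr. Viability was read as ATP luminescence.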
DT40 TDP1 no CPT: qHTS for Inhibitors of human tyrosyl-DNA phosphodiesterase 1 (TDP1): qHTS in cells in absence of CPT | DT40 Tdp1-/- hTDP1 cells, no CPT, ATP luminescence, 48 h | Potency, µM (doses to about 46.2 µM), inactives show top-dose activity change, negative = growth inhibition, hits mostly inhibitors | 15% of 420,000 active; further: potency means the concentration at half of the fitted maximal effect; nearly all actives have a fitted effect of over 55% in size
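Luminescent ATP content (CellTiter-Glo) served as the growth readout. Knockout chicken DT40 cells expressing human TDP1 were exposed to compounds without camptothecin for a minimum 48 hr at 37 °C.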
ALOX12 inh: blocks human arachidonate 12S-lipoxygenase; P18054; purified 12hLO, xylenol orange hydroperoxide absorbance; Potency, µM (doses to about 108 µM), without a hit: top-dose activity change, negative = inhibition, actives largely listed as inhibitors; 1.1% of 580,000 active; AID 1671190; further: potency means the concentration at half of the fitted maximal effect
Target sequence (P18054 whole entry, looked up): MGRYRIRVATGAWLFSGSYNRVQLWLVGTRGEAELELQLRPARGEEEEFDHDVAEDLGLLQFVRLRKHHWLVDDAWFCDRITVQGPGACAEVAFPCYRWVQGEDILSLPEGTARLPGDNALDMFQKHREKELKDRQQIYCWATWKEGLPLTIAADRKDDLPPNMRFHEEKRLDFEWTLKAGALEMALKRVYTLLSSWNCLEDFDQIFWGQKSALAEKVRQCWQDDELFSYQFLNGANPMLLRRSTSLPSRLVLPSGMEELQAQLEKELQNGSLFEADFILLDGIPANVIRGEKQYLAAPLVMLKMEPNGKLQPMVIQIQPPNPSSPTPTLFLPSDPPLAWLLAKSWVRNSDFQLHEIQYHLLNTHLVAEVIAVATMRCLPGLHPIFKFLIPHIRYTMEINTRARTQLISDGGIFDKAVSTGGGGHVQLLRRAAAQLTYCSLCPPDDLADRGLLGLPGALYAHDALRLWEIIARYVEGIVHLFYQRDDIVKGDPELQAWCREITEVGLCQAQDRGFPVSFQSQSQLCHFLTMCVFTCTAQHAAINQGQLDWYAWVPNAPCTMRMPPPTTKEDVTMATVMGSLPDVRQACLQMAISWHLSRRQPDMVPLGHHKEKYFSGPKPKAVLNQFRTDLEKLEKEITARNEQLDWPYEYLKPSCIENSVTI
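Hydroperoxide product was detected by ferrous iron/xylenol orange as the 573 to 405 nm absorbance ratio. Arachidonic acid at 40 uM (final) was turned over for 30 min at room temperature by 150 nM human 12hLO, pH 7.0 Hepes buffer, after 15 min compound preincubation.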
HT1080 IDH1KD tx: kills HT-1080 cells with IDH1 knockdown. HT-1080 IDH1 knockdown viability, ATP luminescence, 48 h. 2% of 360,000 active. Potency, µM (titrated, usually from 46.1 µM), inactives show at the highest dose activity, negative = toxicity, usual class: cytotoxic. AID 686971;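 further: potency means the concentration at half of the fitted maximal effect; 0% = DMSO wells and -100% = cell-free medium wells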
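Luminescent ATP read-out (CellTiter-Glo, 10 min at room temperature) after 48 h compound exposure at 37 °C gave viability of IDH1-knockdown HT-1080 cells. Activity was normalised to DMSO and cell-free wells, then fitted as concentration-response curves.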
HT1080-NT tox: kills 2HG-producing HT-1080-NT fibrosarcoma cells. HT-1080-NT fibrosarcoma viability, CellTiter-Glo ATP luminescence, 48 h. Potency, µM (doses to about 46.1 µM), for inactives: at the top dose activity, negative = less viability, actives largely listed as cytotoxic. 1.6% of 360,000 active. AID 686970;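 further: NT is the 2HG producing partner of a matched IDH1 knockdown line; potency means the concentration at half of the fitted maximal effect; 0% = DMSO-treated cells and -100% = media-only wells without cells; nearly all actives have a fitted effect of over 55% in size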
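Viability by CellTiter-Glo luminescence after 48 h compound exposure at 37C of HT-1080-NT cells (750/well, RPMI, 5% FBS). % activity scaled between DMSO wells and medium-only wells, then curve-fitted and categorized by curve class.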
IL-1B inflam inh: blocks inflammasome-driven IL-1 beta release | THP-1 LPS/ATP IL-1B secretion, AlphaLISA, 16 h; stronger effect = lower value | activity change, % at 57.5 µM | 4.7% of 360,000 active | AID 743279; in the data active means activity change below about -50%; inconclusive means mostly about -30% to -49%
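Secreted IL-1B measured by AlphaLISA bead assay after 16 h compound exposure of THP-1 cells; compounds (final up to 57.5 uM) added 1 h before LPS (250 ng/mL) and ATP (1.25 mM) stimulation; lower signal means less secretion.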
Numbers without * were called inactive; ? = inconclusive; · = no result shown; [ ] = dose if it differs, or a comment. Many of the other results were omitted from the sample, so hits are more common in it than they were. Unless noted, the call rests on the fitted dose curve; in most records, active means well fitted curve in the direction sought with a large enough effect; inconclusive means small, poorly fitted or top-dose-only effect, or another doubt; inactive means no such curve, though single readings can be large; an effect the other way counts as inactive or inconclusive. Unless noted, on the % scale 0 is the no-effect control and ±100 the full control effect.

SMILES	TDP1 cell CPT	DT40 TDP1 no CPT	ALOX12 inh	HT1080 IDH1KD tx	HT1080-NT tox	IL-1B inflam inh
Cc1ccc2cc(CCNC(=O)c3cccs3)c(=O)[nH]c2c1C	23µM*	?	5%	8%	11%	-20
CN(Cc1cccc(Cl)c1Cl)C(=O)c1ccc(NS(C)(=O)=O)cc1	·	·	4%	·	·	·
Cc1cccc(NC(=S)N(Cc2ccco2)C(C)c2cccs2)c1 (stereo not given)	29µM*	?	?	-7%	2%	-23
O=C1OCC(CC2=C(O)C(=O)OC2)=C1O	3%	-7%	-8%	18%	3%	-5
Cc1ccc(-c2cc(C(F)(F)F)n3nc(C(=O)N4CCN5CCCC5C4)cc3n2)cc1 (stereo not given)	?	?	-9%	?	?	-62*
CC1CCN(S(=O)(=O)N2CCC(C(=O)N3CCCC3c3nc(C4CCOCC4)no3)CC2)CC1 (stereo not given)	·	·	8%	·	·	·
Cc1ccccc1/C=N/NC(=O)Cn1cnc([N+](=O)[O-])n1	-10%	3%	6%	1%	2%	20
Cc1ccc(NS(=O)(=O)c2cccc(C(=O)NCC(c3ccc(F)cc3)N3CCOCC3)c2)cc1 (stereo not given)	29µM*	16µM*	-20%	-27%	?	-51*
Cc1ccc(S(=O)(=O)n2c(N)nc3ccccc32)cc1	?	-26%	14%	-27%	-23%	11
O=C(N/N=C/c1cc(Br)cc(Cl)c1O)c1ccc2c(c1)OCO2	0.82µM*	1µM*	22µM*	?	?	74
Cc1ccc(-c2csc3ncnc(NCCN4CCOCC4)c23)cc1	?	23µM*	0%	-20%	-28%	-65*
CCOc1ccc(NCc2cccn2-c2nnc(N3CCC(C(=O)NCc4ccccc4Cl)CC3)s2)cc1	-91%	12µM*	-5%	·	·	·
CC(C)c1ccc(/C=c2\sc3n(c2=O)C(N)=C(C#N)C(c2ccc(C(C)C)cc2)C=3C(N)=O)cc1 (stereo not given)	5.8µM*	7.3µM*	0%	-21%	-15%	30
Cc1ccc(CNC(=O)C(Cc2ccccc2)NS(=O)(=O)c2ccc(Br)s2)cc1 (stereo not given)	-3%	?	-2%	-27%	?	-75*
CCOC(=O)c1ccc(NC(=O)C(=O)NCc2ccncc2)cc1	-1%	-16%	-6%	-2%	-3%	-21
CC(C)CNC(=S)NC(=O)c1ccc(Cl)cc1Cl	13µM*	?	-23%	-7%	1%	71
COC(=O)c1ccc(CSc2nc3ccc(S(N)(=O)=O)cc3[nH]2)cc1	-4%	1%	-7%	-2%	5%	-101*
CCOc1ccc(OCC)c(NC(=O)C2CCCN(S(=O)(=O)c3c(C)n[nH]c3C)C2)c1 (stereo not given)	-13%	-24%	3%	10%	3%	-1
CC1CCN(C(C)C(=O)Nc2cccc(C#N)c2)CC1 (stereo not given)	·	·	1%	·	·	·
CCOC(=O)c1c(NC(=O)c2ccc(S(=O)(=O)N3CCOCC3)cc2)sc2c1CCN(C)C2	-26%	?	-18%	4%	-12%	-4
CC1(C)Cc2c(C#N)c(Nc3ccccc3)n3c(SCC(=O)Nc4ccccc4)nnc3c2CO1	·	·	21%	·	·	·
COc1ccc(-c2csc3nc(C(C)(C)C)oc(=O)c23)cc1OC	-26%	?	-10%	-2%	1%	15
COc1ccc(C(=O)Oc2ccc(C(C)(C)C)cc2Br)cc1	·	·	-50%	·	·	·
CN1CCN(c2ncnc3sc(-c4ccccc4)cc23)CC1	?	?	-28%	7%	-2%	-60*
O=C(C[n+]1ccc2ccccc2c1)c1ccc(O)c(O)c1	-4%	-24%	·	·	·	·
SMILES	TDP1 cell CPT	DT40 TDP1 no CPT	ALOX12 inh	HT1080 IDH1KD tx	HT1080-NT tox	IL-1B inflam inh
Cc1cccc(C(=O)N2CCc3c(nc(-c4ccncc4)nc3N(C)C)C2)c1	·	·	32%	·	·	·
O=C(c1ccc(Cl)c(Cl)c1)N1CCC(=O)N(C(COCc2ccccc2)Cc2ccccc2)CC1 (stereo not given)	16µM*	23µM*	?	?	?	?
Cc1nn(-c2ccccc2)c2c1N(CCCC(=O)NCc1ccc(N(C)C)cc1)C(=O)CS2	23µM*	23µM*	-16%	·	·	·
C[N+]1(CC2COC3(CCCCC3)O2)CCCCC1 (stereo not given)	-11%	-4%	?	-1%	4%	7
CC1(C(=O)NCc2ccccc2Br)CCN1Cc1ccccc1OC(F)F (stereo not given)	?	23µM*	16%	?	?	-54*
N#CC1=C(N)OC2=C(C(=O)CC(c3ccccc3)C2)C1c1cccc(F)c1 (stereo not given)	·	·	35µM*	·	·	·
CCN(C(=O)c1cccs1)c1nc(-c2ccc(OC)cc2)cs1	-3%	?	11%	0%	?	-20
COc1cc(=O)n2c(c1C(=O)Nc1ccc(F)cc1Cl)CCCC2	·	·	3%	·	·	·
COc1cccc(CNc2nn[nH]n2)c1OC	8%	4%	0%	18%	15%	0
C=CCNC(=O)C1CC(c2cccc(C)c2)CN(C(=O)NCCCC)C1 (stereo not given)	·	·	29%	·	·	·
CC1(C)CC(=O)c2sc(NS(=O)(=O)c3ccc(F)cc3)nc2C1	0%	0%	-21%	13%	1%	3
Cc1cccc(Nc2nc(-c3ccc(F)c(C)c3)cs2)n1	?	?	?	-1%	-17%	-25
CCNC(=O)/C(C#N)=C/c1c(N2CCN(C)CC2)nc2c(C)cccn2c1=O	10%	-12%	?	-1%	4%	-19
COc1cccc(NC(=O)c2cn(C)c(=O)c3cc(OC)c(OC)cc23)c1	8.2µM*	15µM*	0%	10%	-2%	8
COc1ccccc1CNc1nc(-c2ccc(C#N)cc2)cs1	·	·	27%	·	·	·
O=C(CC1CCCCN(Cc2ccccc2)C1=O)N1CCN(c2ccc(F)cc2)CC1 (stereo not given)	·	·	12%	·	·	·
CC(=O)Nc1ccc(-c2csc(Nc3ccccn3)n2)cc1	?	-25%	-20%	-2%	1%	-1
Cc1cccc(NC(=S)NCC(C)CSc2ccc(Cl)cc2)c1 (stereo not given)	?	16µM*	32µM*	?	?	-9
